Here are results for 35 molecules from ChEMBL document CHEMBL1157539, “Thousands of chemical starting points for antimalarial lead identification” (Nature, 2010).

The structures appear in SMILES notation.

By Inhibition is commonly meant the change of the read-out against control, counted positive when it falls. A low value points to little suppression.

In this assay the test system is Plasmodium falciparum. Briefly: GSK_TCMDC: Inhibition of Plasmodium falciparum 3D7 in whole red blood cells, using parasite LDH activity as an index of growth. Test compounds present at 2uM. The format is functional.
For the molecule `COc1ccc2nccc([C@@H](O)CN3CCC(NC(=O)C(c4cc5ccccc5s4)N4CCN(c5ccccc5OC)CC4)CC3)c2c1` (stereo not given in full), the Inhibition turned out to be 100%. In turn, `COc1cc(NC(=O)/C=C/c2ccccc2OC(F)(F)F)cc(OCCN2CCN(CCN3CCOCC3)CC2)c1.O=C(O)C(=O)O` registered an Inhibition of 98%. In turn, `O=C(/C=C/c1ccc(Cl)c(Cl)c1)NCCCCCN1CCC(NC(=O)Nc2ccc(F)c(Cl)c2)CC1` returned an Inhibition of 100%. The result for `O=C(NCCCN1CCOCC1)c1cccc(Nc2nccc(Nc3ccc(Oc4ccccc4)cc3)n2)c1` reads 98%. The result for `CCOC(=O)c1ccc(N2CCN(c3cc(C)ccc3C)CC2)c(NC(=O)Nc2ccc(Cl)c(Cl)c2)c1` reads 100%. As for `CC(CN1CCN(C)CC1)C(=O)Nc1cccc(-c2ccc(-c3nc4ccccc4[nH]3)cc2)c1` (stereo not given), the Inhibition turned out to be 95%.

`Cc1cccc2nc(-c3ccc(-c4ccc(NC(=O)Nc5ccsc5)cc4)cc3)[nH]c12` displayed an Inhibition of 100%. As for `Cl.NC1=NC(c2ccccc2)N(c2ccccc2)C(N)=N1` (stereo not given), the figure is 96%; as for `Cc1cc(CNC(=O)[C@H](CC2CCCCC2)Nc2ccc(C#N)c3ccccc23)c(C(F)(F)F)o1.O=C(O)C(F)(F)F`, 87%.

Molecule `COc1ccc(OC)c(-c2cccc(-c3cccc(NC(=O)c4ccc([N+](=O)[O-])o4)c3)n2)c1` had an Inhibition of 98%. The result for `CN1CCC(C(=O)Nc2ccc(-c3cccc(-c4nc5cc(F)ccc5[nH]4)c3)cc2)CC1` reads 100%; that for `CC(=O)Nc1ccc(C(=O)Nc2cccc(-c3ccc(-c4nc5cc(F)ccc5[nH]4)cc3)c2)cn1`, 99%. Turning to `CN(C)CCOc1cc(NC(=O)Nc2ccc(-c3ccncc3)c3ccccc23)ccc1I`, the Inhibition is recorded as 97%. As for `Cc1ccc(C(=O)Nc2ccc(F)cc2)cc1-c1nc(NC2CC(C)(C)NC(C)(C)C2)nc2c1ccc(=O)n2-c1c(F)cccc1F`, the figure is 89%. The result for `O=C(C1CC1c1ccccc1)N(Cc1ccc(-c2ccc(CNCCc3ccccc3)cc2)cc1)C1CCNCC1.O=C(O)C(F)(F)F` (stereo not given) reads 96%.

Take `Nc1ncc(-c2cn[nH]c2)cc1-c1nc2ccc(F)cc2[nH]1`: the Inhibition is on record as 100%. The result for `Cc1nc(-c2nc(NCCc3c(C)noc3C)ncc2-c2ccsc2)sc1C` reads 87%; that for `O=C(NCc1ccc(Cl)c(Cl)c1)c1cccc(C2CCCN(Cc3ccc4[nH]cnc4c3)C2)c1` (stereo not given), 95%.

On to `COc1ccccc1N1CCN(c2cccc3c2nc(-c2cncc(C#N)c2)n3CCNCc2ccccc2)CC1.O=C(O)C(F)(F)F`, for which the Inhibition is listed as 100%. The result for `O=C(Nc1ccc(OC2CCN(Cc3ccccc3)CC2)c(Cl)c1)c1cccs1.O=C(O)C(F)(F)F` reads 96%; that for `O=C(Cc1ccccc1)NC(c1ccco1)c1cc(Cl)c2cccnc2c1O` (stereo not given), 89%. As for `COc1ccc(CNc2nc(NCc3ccccc3)c3cc(OC)c(OC)cc3n2)cc1OC`, the figure is 100%; as for `CC(=O)Nc1ccc(Cl)c(Cl)c1`, 95%.

Molecule `CC(=O)Nc1ccc(OCCCCN(Cc2ccccc2C(F)(F)F)c2ccc(C(F)(F)F)c(C#N)c2)c(Cl)c1` registered an Inhibition of 96%.

`Cc1ccc(C)c(CC(=O)N2CCC(n3c(C)nc4ccc(F)cc43)CC2)c1` showed an Inhibition of 100%. The result for `N#Cc1cccc(C(=O)Nc2cccc(-c3ccc(CN4CCCC4)cc3)c2)c1.O=C(O)C(F)(F)F` reads 98%; that for `CCN(CC)CCCC(C)Nc1c2cc(OC)ccc2nc2cc(Cl)c([N+](=O)[O-])cc12` (stereo not given), 100%. The result for `CCOc1ccc(-c2nc(NC(=O)Cc3cccc(OC)c3)sc2C)cc1` reads 97%; that for `CCC1(CC)C(=O)N=C(N2CCCCC2)N(C)C1=O`, 89%; that for `COc1ccc(-c2ccc(NC(=O)c3cccc(F)c3)cc2)cc1CNC(C)C.O=C(O)C(F)(F)F`, 97%. The result for `O=C(Nc1ccc2c(c1)OCO2)NC1CCN(c2ccnc(NCc3ccc(F)cc3)n2)CC1` reads 88%; that for `COC(=O)c1cccc(CNCc2cccc(-c3ccc(-c4nc5cccc(C)c5[nH]4)cc3)c2)c1.O=C(O)C(F)(F)F`, 100%; that for `COc1ccc(CNCc2ccc(F)cc2)cc1-c1ccc(S(=O)(=O)NCCN2CCCC2)c(C)c1.O=C(O)C(F)(F)F`, 98%. `CCC(CC)(Cc1ccccc1)NC(=O)[C@H](CC1CCCCC1)Nc1ccc(C#N)c2ccccc12.O=C(O)C(F)(F)F` came in with an Inhibition of 95%. Regarding `COc1ccc(NC(=O)[C@H](CC(C)C)Nc2cc(C)nc(NCCOc3ccccc3)n2)cc1.O=C(O)C(F)(F)F`, the Inhibition was 100%.
